HEK293 cAMP ctrl – parental HEK293 cAMP activation (counter-screen); Potency, µM (top dose mostly 57.1 µM), without a hit: at the highest dose activation, hits mostly activators; actives 2.5% (n = 73,000); parental HEK293 CNG cAMP sensor, membrane potential fluorescence; also: % of control where 0% means no effect; nearly all actives have a fitted effect of over 55% in size
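Parental HEK 293 cells stably expressing a modified CNG channel (no TSHR) report cAMP rise as membrane depolarization. Membrane potential dye with 100 uM RO 20-1724 was loaded for 60 min at room temperature, then compound added for 30 min; fluorescence read at 590 nm.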
TSHR agonist – activates the human thyroid stimulating hormone receptor. HEK293-CNG-TSHR cells (CNG channel as cAMP sensor), membrane potential dye, cAMP. AID 926. P16473. actives 0.48% (n = 73,000). Potency, µM (doses to about 57.1 µM), without a hit: top-dose activation, hits mostly activators; active = well fitted activation curve with a large enough effect in the main read-out, with a control signal flat, not every such curve was filed as active; inconclusive = small, poorly fitted or top-dose-only effect, or a change in a side signal; inactive = no such curve, though single readings can be large or run the other way; % of control where 0% means no effect;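 also: the control signal comes from parental cells without the receptor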
Target sequence (P16473 whole entry, looked up): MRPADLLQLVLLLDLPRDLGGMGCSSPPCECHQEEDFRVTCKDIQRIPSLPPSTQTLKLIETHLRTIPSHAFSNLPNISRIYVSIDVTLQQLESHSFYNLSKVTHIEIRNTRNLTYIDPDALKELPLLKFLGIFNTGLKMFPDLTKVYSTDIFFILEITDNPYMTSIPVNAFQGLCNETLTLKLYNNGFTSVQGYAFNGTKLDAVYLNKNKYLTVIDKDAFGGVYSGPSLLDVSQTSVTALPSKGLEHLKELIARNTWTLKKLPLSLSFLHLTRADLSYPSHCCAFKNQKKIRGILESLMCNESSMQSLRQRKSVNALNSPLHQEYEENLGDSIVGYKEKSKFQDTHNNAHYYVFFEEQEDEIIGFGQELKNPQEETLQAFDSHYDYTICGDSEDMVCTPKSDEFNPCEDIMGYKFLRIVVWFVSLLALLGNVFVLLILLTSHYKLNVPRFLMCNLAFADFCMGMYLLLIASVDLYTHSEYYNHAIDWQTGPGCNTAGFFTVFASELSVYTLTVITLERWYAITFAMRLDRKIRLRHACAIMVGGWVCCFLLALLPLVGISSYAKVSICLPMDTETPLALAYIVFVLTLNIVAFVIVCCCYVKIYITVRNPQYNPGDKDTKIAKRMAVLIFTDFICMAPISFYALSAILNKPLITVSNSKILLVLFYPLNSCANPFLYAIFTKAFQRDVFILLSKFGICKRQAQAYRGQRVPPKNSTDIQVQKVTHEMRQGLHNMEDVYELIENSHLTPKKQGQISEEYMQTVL
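HEK 293 cells stably expressing TSHR and a cAMP-gated CNG channel; parental CNG-only cells as counterscreen. Cells preloaded 60 min with membrane potential dye plus 100 uM RO 20-1724, then compound 30 min; fluorescence read at 590 nm.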
ERK AVP inh – inhibitors of vasopressin-stimulated ERK signaling pathway. Potency, µM (titrated, usually from 57.5 µM), without a hit: at the top dose activity, negative = inhibition, hits mostly inhibitors. AID 995. actives 0.99% (n = 72,000). HEK293-V1b, vasopressin-stimulated pERK AlphaScreen; also: % is scaled to controls: 0 for no effect and ±100 for the full control effect; nearly all actives have a fitted effect of over 55% in size
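Overnight-seeded V1b-HEK293 cells in 1% FBS got compound, then vasopressin (25 nM final, 5 min, 37C), then lysis buffer. AlphaScreen detection of phospho-ERK; activity normalized to basal and full-stimulation controls.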
CRE Fsk mod – alters forskolin-stimulated CRE reporter signaling in CHO cells. CHO CRE-bla reporter (cAMP response element driving beta-lactamase), forskolin EC10, beta-lactamase ratio. Potency, µM (highest dose often 38.2 µM), without a hit: at the highest dose activity change, negative = inhibition, usual class: activators. actives 2.5% (n = 71,000). AID 662; active = well fitted activation curve with a large enough effect in the signal ratio, with a control signal flat, not every such curve was filed as active; inconclusive = small, poorly fitted or top-dose-only effect, or effect the other way, or a change in a side signal; the % refers to the signal ratio; also: % of control where 0% means no effect
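Reporter-gene assay: CHO cells with beta-lactamase behind cAMP responsive elements, co-treated with compound and EC10 NKH 477 for 3 hours at 37 degrees Celsius. Activity came from the 460/530 nm CCF4 emission ratio.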
Tau fil binding – binds recombinant human tau filaments; AID 596; actives 2% (n = 71,000); recombinant tau filaments, thioflavin S fluorescence, 15 h; filaments grown with octadecylsulfate alongside compound; Potency, µM (series often up to 57.1 µM), for inactives: at the top dose activity change, negative = inhibition;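 also: % is scaled to controls: 0 for no effect and ±100 for the full control effect; actives lower thioflavin S fluorescence by blocking filaments or displacing dye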
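Recombinant tau protein (human, 1 uM final) plus 30 uM ODS in HEPES pH 7.4 with NaCl, DTT and thioflavine S. Compound present from the start; fluorescence at 510 nm after 15 h, 37 C.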
An asterisk follows results filed as active; ? = inconclusive; / = not tested or not shown; [ ] = another dose, or the depositor's remark. Compounds with a hit are over-represented: about 7.4% of the library has one in this group of screens. Unless noted, calls follow the shape of the dose curve; as a rule, active = well fitted curve in the direction sought with a large enough effect; inconclusive = small, poorly fitted or top-dose-only effect, or another doubt; inactive = no such curve, though single readings can be large; an effect the other way counts as inactive or inconclusive. Potency is read from the fitted curve at half-maximal effect.

SMILES | HEK293 cAMP ctrl | TSHR agonist | ERK AVP inh | CRE Fsk mod | Tau fil binding
COc1cccc(CNc2ccc(N3CCCCC3)cc2)c1OC | 9% | -5% | 20µM* | 0% | 7.9µM*
O=C(Cn1c(-c2ccccc2)noc1=O)Nc1ccc(N2CCCCCC2)cc1 | -34% | ? | -22% | 0% | 13µM*
COc1ccccc1-c1nc(C#N)c(N2CCN(Cc3ccccc3)CC2)o1 | ? | ? | ? | 13µM* | 23%
C[C@H](CCC(=O)NN)[C@@H]1CC[C@@H]2[C@H]3CC[C@H]4C[C@@H](O)CC[C@@]4(C)[C@@H]3CC[C@]21C | 13%[11.4 µM] | -3%[11.4 µM] | 18%[11.5 µM] | 14%[7.6 µM] | -3%[11.4 µM]
CCOc1ccc(-c2nc(CSc3nncs3)cs2)cc1OC | 7% | 7% | -20% | 5µM* | 0%
COC(=O)C/C=C\[C@@H](C)[C@@H](/C=N\OCC[C@@H]1C=C[C@H](OC(C)=O)[C@H](COC(C)=O)O1)OC | 7%[11.4 µM] | -4%[11.4 µM] | 4%[11.5 µM] | / | /
O=C1C=C[C@@H](O)[C@H]2[C@@H]3C(=O)N(Cc4ccccc4)C(=O)[C@@H]3CC[C@H]12 | -2%[11.4 µM] | -1%[11.4 µM] | 39%[11.5 µM] | / | /
Nc1ccn([C@@H]2O[C@H](CO)[C@@H](OP(=O)(O)O)[C@H]2O)c(=O)n1 | / | / | 1% | / | /
COc1ccc(C2=NOC(C(=O)Nc3cc(C)nn3-c3ccccc3)C2)cc1OC (configuration not stated) | 8% | -4% | ? | 2.5µM* | 12%
Nc1nc(N)nc(CCCCc2nc(N)nc(N)n2)n1 | 8%[11.4 µM] | -4%[11.4 µM] | / | -5%[7.6 µM] | 2%[11.4 µM]
O=C1CSC(c2cn(-c3ccccc3)nc2-c2cccs2)N1CC1CCCO1 (configuration not stated) | 10% | 10µM* | -30% | ? | -16%
COC(=O)[C@@]1(Cc2ccc(OC)cc2)[C@H]2c3cc(C(=O)N4CCCC4)n(Cc4cc(F)cc5c4OCOC5)c3C[C@H]2CN1C(=O)c1ccccc1 | 4µM* | ? | -4% | 0% | 38%
Cc1cc(-c2cccnc2)c(C#N)c(SCC#N)n1 | ? | ? | ? | 13µM* | -4%
Fc1ccc([C@H]2CCNC[C@H]2COc2ccc3c(c2)OCO3)cc1 | 8% | 21% | -14% | -8% | 32µM*
CCn1c(C(=O)N2CCCC(C(=O)NCCc3ccc(C)cc3)C2)cc2sccc21 (configuration not stated) | ? | ? | ? | -4% | -8%
Cc1cc(OCCCn2ccnc2)cc(C)c1Cl | 24%[11.4 µM] | 16%[11.4 µM] | 25µM* | ? | -11%[11.4 µM]
O=C(CCCCCNc1nc(=S)[nH]c2ccccc12)N1CCN(c2ccccn2)CC1 | -4% | 2% | 13µM* | ? | -6%
O=C(c1cnn2c(C(F)F)cc(-c3ccccc3)nc12)N1CCN2CCCC2C1 (configuration not stated) | ? | ? | -14% | ? | ?
CN(C)c1ccc(N=Cc2ccco2)cc1 | -21% | -38% | ? | 12% | 13µM*
CCc1nc2c(c(=O)[nH]1)C1(CCCC1)Cc1ccccc1-2 | 8% | -14% | -5% | ? | 21%
O=C1[C@H]2[C@H]3[C@H](O)[C@H](O)C/C(=N/OCc4ccccc4)[C@@H]3CC[C@@H]2C(=O)N1Cc1ccc2c(c1)OCO2 | 3%[11.4 µM] | -8%[11.4 µM] | 27%[11.5 µM] | / | /
CS(=O)(=O)N1CCC2(CCCN(c3ccccn3)C2)CC1 | ? | ? | 10% | -3% | 9%
Cc1nc2ccccc2c2oc(C(=O)N3CCc4ccccc43)cc12 | 10% | 8% | ? | 0.4µM* | 49%
CC(C)C[C@H]1C(=O)N2CCC[C@@H]2[C@]2(O)O[C@](NC(=O)[C@@H]3C=C4c5cccc6[nH]c(Br)c(c56)C[C@H]4N(C)C3)(C(C)C)C(=O)N12 | -16% | 0% | -21% | 4µM* | 32µM*
O=C(Nc1cccc2nsnc12)C1CC(=O)N(c2ccccc2)C1 (configuration not stated) | 4% | 15% | 7% | -21% | 20µM*
SMILES | HEK293 cAMP ctrl | TSHR agonist | ERK AVP inh | CRE Fsk mod | Tau fil binding
Cn1cccc1C(=O)N1CCC2(CCCN(c3ccccn3)C2)CC1 | ? | ? | ? | -13% | 12%
COC(=O)[C@@H]1CC[C@H](C)[C@@H](c2ccc(C)cc2)N1C(=O)c1ccc(/C=N\OC[C@@H](C)[C@H](OCc2ccccc2)C(C)C)cc1 | 5%[11.4 µM] | -2%[11.4 µM] | 9%[11.5 µM] | / | /
CN(CCC(=O)O)S(=O)(=O)c1ccccc1 | 7%[11.4 µM] | 8%[11.4 µM] | 1%[11.5 µM] | 9%[7.6 µM] | 8%[11.4 µM]
Cc1cc(C)cc(OCC(=O)Nc2cccc(-c3nnc(-c4ccco4)o3)c2)c1 | 25µM* | ? | ? | -4% | 108%
CCOC(C)(C)C | 15% | -7% | 7% | -1% | -9%
O=C1O[C@@H]([C@H](O)[C@H](O)[C@H](O)CO)[C@@H](O)[C@@H]1O | 11%[11.4 µM] | 4%[11.4 µM] | -17%[11.5 µM] | -7%[7.6 µM] | -10%[11.4 µM]
OC(COc1ccc2cc(Br)ccc2c1)CN1CCCC1 (configuration not stated) | 14% | 4% | -19% | 3% | 88%
CCCCNc1nc(C)nc2c1nc(-c1ccccc1)n2C1CCN(Cc2ccccc2)C1 (configuration not stated) | ? | ? | -15% | ? | 82%
CC(=O)NCCNc1nc(-c2cccc(C#N)c2)nc2ccccc12 | -17% | -5% | -20% | 13µM* | 3%
C=CC[C@@H]1C=C[C@@H](O/N=C2/[C@H]3O[C@@H]3[C@@H](O)[C@H]3[C@H]2CCn2c(=O)n(-c4ccccc4)c(=O)n23)[C@@H](CO)O1 | -3%[11.4 µM] | 3%[11.4 µM] | 6%[11.5 µM] | / | /
O=C(CSc1nnc(-c2ccco2)n1Cc1ccccc1)OC1CCCCC1 | 4µM* | ? | -22% | ? | -14%
CCN(CC)c1ccc(NC(=O)C2CC3CCC2C3)cc1 (configuration not stated) | 13% | 20% | ? | 5% | 25µM*
CSc1nc(C)c(C(=O)Nc2ccccc2)c(C)c1C#N | 25µM* | ? | 25% | -12% | -2%
COc1ccc(CNc2nc(-c3cccc(NS(C)(=O)=O)c3)nc3ccccc23)c(OC)c1 | ? | ? | -8% | ? | -19%
Cc1ccc2[nH]c3c(c2c1)CCc1cn[nH]c1-3 | -7% | -35% | ? | ? | 7.9µM*
CCCCNN | 1%[11.4 µM] | -6%[11.4 µM] | -2%[11.5 µM] | 0%[7.6 µM] | -10%[11.4 µM]
CCOC(=O)N/N=C1/C[C@@H](O)[C@@H](O)[C@@H]2[C@@H]3C(=O)N(c4cccc(Oc5ccccc5)c4)C(=O)[C@H]3CC[C@@H]12 | -6%[11.4 µM] | 5%[11.4 µM] | 7%[11.5 µM] | / | /
COCCCn1c(=N)c(C(=O)NCc2ccc3c(c2)OCO3)cc2c(=O)n3ccccc3nc21 | -74% | ? | 10% | ? | 10µM*
Cc1nc(C)c(C(=O)Nc2ccccc2)s1 | 0% | 6% | -19% | 19% | 18%
CC(=O)c1cc2c(cc1NC(=O)Nc1cccc(Cl)c1)OCCO2 | 9% | 12% | ? | 7% | 162%
CCOC(=O)c1c(C)cc(O)c(C)c1O | / | / | 21% | / | /
Nc1ccn([C@H]2CC[C@@H](CO)O2)c(=O)n1 | 24% | -11% | 25µM* | -15% | -2%
Cc1cc(-n2c(=O)c(C#N)cc3c(=O)n4cccc(C)c4nc32)no1 | -7% | / | -17% | 3.2µM* | 24%
Cc1nonc1NC(=O)CSc1nnc(-c2ccoc2C)n1CC(C)C | 13% | 26% | -11% | -2% | -8%
